Measurements: ChEMBL document CHEMBL3988442, “University of Dundee, Small-Polar-MMV Screening Library” (2021)
In all, about 66,000 compounds went through this assay and about 960 (1.5%) showed an effect of 50% or more. What follows is part of a selection rich in strong results, with near analogues and random picks from the rest.

Tested on: Trypanosoma brucei
Experiment: Trypanosoma brucei 72 hour study
Format: functional, organism-based
Design: scale not given: in the data most compounds retested in dose-response had high values

O=C(O)C(F)(F)F.c1coc(CN2CCO[C@H]3[C@H](OCC4CCCC4)CC[C@@H]32)c1
Percent Effect (30.3 µM, […]): 1.448%

Cc1csc(N2CCN(CC(=O)N3CCNC3=O)CC2C)n1 (configuration not stated)
Percent Effect (10 µM): -102.2%

CC(C)NC(=O)c1ccc2c(c1)nc1n2CCN(c2ccccc2)C1
Percent Effect (30 µM, 30.03 µM): 50.34%

CC(C)NC(=O)c1ccc2c(c1)nc1n2CCN(C(C)C)C1
Percent Effect (30 µM, 30.03 µM): -14.37%

CC(C)NC(=O)c1ccc2c(c1)nc1n2CCN(Cc2ccco2)C1
Percent Effect (30 µM, 30.03 µM): -8.027%

Cc1cccc(CN2C(=O)CCC23CCN(C(=O)NC(C)C)CC3)n1.O=C(O)C(F)(F)F
Percent Effect (30.3 µM, […]): -47.32%

c1nc(N2CCCC(Cn3cncn3)C2)c2sccc2n1 (configuration not stated)
Percent Effect (30.3 µM, […]): 1.361%

CCc1nnsc1C(=O)N1CCCC(n2ccnc2C(C)C)C1 (configuration not stated)
Percent Effect (30.3 µM, […]): -10.58%

CCn1ccnc1CN1CCCC(CO)(Cc2cccc(OC)c2)C1 (configuration not stated)
Percent Effect (30 µM, 30.03 µM): -22.09%

Cn1ccnc1-c1nc(NC2CCCC2)ncc1-c1cccc(F)c1
Percent Effect (30.3 µM, […]): 20.44%

CNC(=O)C1CCN(Cc2nc(-c3ccc(SC)cc3)oc2C)C1 (configuration not stated)
Percent Effect (30 µM, 30.03 µM): 5.239%

COc1ccc(CN2CCn3c(CO)nnc3C2)cc1CN1CCCC1.O=C(O)CC(O)(CC(=O)O)C(=O)O
Percent Effect (30.3 µM, […]): -29.63%

CN1CCCC[C@@H]2[C@H]1[C@@H](c1ccccc1)CCN2C(=O)c1cccnc1
Percent Effect (30.3 µM, […]): -28.46%

CCOCC1CN(Cc2nccs2)Cc2nn(CC3CC3)cc21.O=C(O)C(F)(F)F (configuration not stated)
Percent Effect (30 µM, 30.03 µM): -7.531%

Cc1ccc(CN(C)C(=O)c2cnsn2)cc1
Percent Effect (30 µM, 30.03 µM): -21.68%

COc1cccc(NC(=O)N(CCO)Cc2ccsc2)c1
Percent Effect (30 µM, 30.03 µM): 51.17%

O=C(CCNCc1cc(O)c2cc(F)ccc2n1)N1CCCC1
Percent Effect (30 µM, 30.03 µM): -42.31%

CCc1c(C)nn2c(O)cc(C3CCN(C(=O)c4cnn(C)c4)C3)nc12 (configuration not stated)
Percent Effect (30.3 µM, […]): -13.28%

Cl.O=c1c2sccc2nc2n1CCN(Cc1ccc(F)c(F)c1)CC2
Percent Effect (30.3 µM, […]): 15.73%

CN1CCN(Cc2cnc3n2CCN(CCc2ccccc2)C3)CC1.O=C(O)C(F)(F)F.O=C(O)C(F)(F)F.O=C(O)C(F)(F)F
Percent Effect (30.3 µM, […]): -12.43%

O=C(COC1CCCC1)N1C[C@@H]2COC[C@]2(COc2cccnc2)C1.O=C(O)C(F)(F)F
Percent Effect (30.3 µM, […]): -69.72%

CN(C)C(=O)N[C@H]1CN(Cc2ccc3c(c2)OCO3)[C@@H]2CCCO[C@H]12.O=C(O)C(F)(F)F
Percent Effect (30.3 µM, […]): -7.695%

CC(C)C(=O)N1CCCC2(C1)CN(c1nncs1)CCO2.O=C(O)C(F)(F)F (configuration not stated)
Percent Effect (30.3 µM, […]): -91.97%

Cc1nc[nH]c1CN1CCN(C(=O)C2(C)CC2)[C@H]2CS(=O)(=O)C[C@H]21
Percent Effect (30 µM, 30.03 µM): 1.317%

CCC1CN(C(=O)c2csc3nc(-c4ccc(Cl)cc4)cn23)CCN1 (configuration not stated)
Percent Effect (30 µM, 30.03 µM): 66.56%

CCCc1noc(CS(=O)(=O)c2cccc(OC)c2)n1
Percent Effect (30.3 µM, […]): 58.74%

O=C1CC(N(C(=O)c2csc(-c3ccccc3)n2)C2CC2)C(=O)N1 (configuration not stated)
Percent Effect (30 µM, 30.03 µM): 9.836%

Cn1nc(C(=O)NCc2ccccn2)c2c1CCS(=O)(=O)C2
Percent Effect (30 µM, 30.03 µM): 63.28%

CCC(=O)N1Cc2nccn2CC(CN(C)Cc2cccnc2)C1.O=C(O)C(F)(F)F.O=C(O)C(F)(F)F (configuration not stated)
Percent Effect (30 µM, 30.03 µM): 3.591%

CC(C)(C)Nc1nc(-c2cccnc2)c(-c2ccnc(NCCO)n2)s1
Percent Effect (30.3 µM, […]): 94.16%

CN(C)S(=O)(=O)c1ccc(-c2nc(C#N)c(NC3CCCCC3)o2)o1
Percent Effect (30 µM, 30.03 µM): -26.33%

Cc1ccccc1CNC(=O)Cn1ncc2c1c(C)nn2C
Percent Effect (30.3 µM, […]): -7.192%

COc1cc(N2CCO[C@H]3[C@@H](Oc4cccnc4)CC[C@@H]32)ncn1.O=C(O)C(F)(F)F.O=C(O)C(F)(F)F
Percent Effect (30 µM, 30.03 µM): -15.67%

COc1ccc2c(c1)CN(c1cc(N3CCCC3CO)ncn1)CC2 (configuration not stated)
Percent Effect (30.3 µM, […]): 27.38%

Cn1ccc(CN2CCC3(CCCN3CC3CC3)CC2)n1.O=C(O)C(F)(F)F.O=C(O)C(F)(F)F
Percent Effect (30.3 µM, […]): -89.65%

CCC(O)CN1CCN(C(=O)c2cnn(-c3ccccc3F)c2)CC1 (configuration not stated)
Percent Effect (30 µM, 30.03 µM): 22.96%

Cc1ccc(S(=O)(=O)Nc2ccc(=O)n(C)c2)c(Br)c1
Percent Effect (30.3 µM, […]): -36.73%

O=C(O)C(F)(F)F.O=S(=O)(c1cccs1)N1CCCC2(COCCN(c3cccnc3)C2)C1 (configuration not stated)
Percent Effect (30.3 µM, […]): 53.4%

O=C(NCC1OCCc2cn(CC3CCOCC3)nc21)c1ccsc1.O=C(O)C(F)(F)F (configuration not stated)
Percent Effect (30 µM, 30.03 µM): -82.86%

CCn1nnc2c1C(COCC(=O)N(C)C)CN(Cc1ccco1)C2.O=C(O)C(F)(F)F (configuration not stated)
Percent Effect (30.3 µM, […]): -38.68%

Cn1cccc1C(O)CNS(=O)(=O)c1ccccc1F (configuration not stated)
Percent Effect (30.3 µM, […]): 21.76%

CC(C)CNc1cc(-c2c[nH]nc2C2CCN(C(=O)C3CC3)C2)ccn1 (configuration not stated)
Percent Effect (30.3 µM, […]): 100.1%

CCn1nc(C)c2nc(C(C)C)nc(NCC(=O)N3CCOCC3)c21
Percent Effect (30.3 µM, […]): -23.63%

CSc1ccc(C(CNC(C)=O)N2CCc3sccc3C2)cc1 (configuration not stated)
Percent Effect (30.3 µM, […]): 7.525%

O[C@]12CC[C@H](CC1)N(Cc1ccc(F)cc1)C2CN1CCOCC1 (some centres not stated)
Percent Effect (30.3 µM, […]): -19.63%

c1ccc(-c2nc3c(c(NCc4nnc5n4CCC5)n2)CCNC3)cc1
Percent Effect (30.3 µM, […]): 7.408%

O=C(COCC(F)(F)F)NS(=O)(=O)c1ccc2c(c1)OCCCO2
Percent Effect (30.3 µM, […]): -2.455%
